{"source": "the supplement of paper PMC11172423", "note": "Unmarked numbers belong to inactive results."}
{"test_system": "Falciformispora senegalensis CBS197.79", "test": "growth relative to untreated control; higher = less inhibition, active = 20 or less", "settings": "25 µM", "outline": "(§1)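 In 96-well plates, suspended hyphal fragments of M. mycetomatis MM55 or F. senegalensis CBS197.79 were exposed to compound at 100 or 25 µM for 7 days at 37 °C. The suspension medium was colourless RPMI 1640 with L-glutamine and MOPS, adjusted to 68–72% transmission at 660 nm. Viability was measured with MTS (2 h, 490 nm) or resazurin (600 nm). Growth means metabolic activity compared with the untreated growth control after blank correction of both with medium plus dye.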"}
{"smiles": "CCNCc1cc(Nc2ccnc3cc(Cl)ccc23)ccc1O", "growth": "48.5%"}
{"smiles": "C=CC(C)(C)C1=C(O)C(=O)c2ccccc2C1=O", "growth": "103%"}
{"smiles": "CN(C)CCn1cnc2sc3c(c2c1=O)CCC(NCc1cccc(Cl)c1)C3", "note": "(configuration not stated)", "growth": "94.3%"}
{"smiles": "C[C@@H](O[C@H]1OCCN(Cc2n[nH]c(O)n2)[C@H]1c1ccc(F)cc1)c1cc(C(F)(F)F)cc(C(F)(F)F)c1", "growth": "104%"}
{"smiles": "CN(C)CCNC(=O)c1ccc(Nc2nccc(-c3ccc(Cl)c(Cl)c3)n2)cc1", "growth": "24.5%"}
{"smiles": "CCc1ccc2c(c1O)CCN(C)C2Cc1ccccc1Cl", "note": "(configuration not stated)", "growth": "78.3%"}
{"smiles": "Nc1nc2ccccc2n1CC(O)c1ccc(Cl)cc1Cl", "note": "(configuration not stated)", "growth": "82.1%"}
{"smiles": "CC(=O)[C@@]1(O)CC[C@H]2[C@H]3CCC4=CC(=O)CC[C@@]4(C)[C@H]3CC[C@@]21C", "growth": "92.2%"}
{"smiles": "O=C(c1ccc(Nc2nccc(-c3ccc(C(F)(F)F)c(Cl)c3)n2)cc1)N1CC(O)C1", "growth": "97.7%"}
{"smiles": "Cc1c[nH]c(-c2cccc(C(=O)NC3CCC(CCN4CCc5ccc(C#N)cc5CC4)CC3)c2)n1", "note": "(configuration not stated)", "growth": "74.1%"}
{"smiles": "C[C@H]1O[C@@H](O[C@H]2[C@@H](O)C[C@H](O[C@H]3[C@@H](O)C[C@H](O[C@H]4CC[C@@]5(C)[C@H](CC[C@@H]6[C@@H]5CC[C@]5(C)[C@@H](C7=CC(=O)OC7)CC[C@]65O)C4)O[C@@H]3C)O[C@@H]2C)C[C@H](O)[C@@H]1O", "growth": "99.1%"}
{"smiles": "Nc1nc(S)c2[nH]cnc2n1", "growth": "106%"}
{"smiles": "CC(C)(C)c1nn(-c2ccc(Cl)cc2)c2[nH]c(=O)c(CNCc3ccc4c(c3)OCO4)cc12", "growth": "72.1%"}
{"smiles": "NC1CCc2nc(-c3cccnc3)nc(Nc3ccc(C(F)(F)F)cc3)c2C1", "note": "(configuration not stated)", "growth": "102%"}
{"smiles": "CCOCCCNc1nc2cc(OC)c(OC)cc2c2nc(-c3ccccc3)nn12", "growth": "93.1%"}
{"smiles": "Cc1cccnc1Nc1cn2cc(-c3ccnc(OC(C)C)n3)ccc2n1", "growth": "101%"}
{"smiles": "Clc1ccc(Nc2nc3cnc(NC4CC4)nc3n2C2CCNCC2)cc1Cl", "growth": "76.9%"}
{"smiles": "Cn1nc(-c2cccc(C#N)c2)c2cc(-c3n[nH]c(C4CCCN4)n3)ccc21", "note": "(configuration not stated)", "growth": "98.7%"}
{"smiles": "CC(=O)N1CCN(c2ccc(OC[C@H]3CO[C@](Cn4ccnc4)(c4ccc(Cl)cc4Cl)O3)cc2)CC1", "growth": "31.6%"}
{"smiles": "COc1ccc(CCN(C)CCCC(C#N)(c2ccc(OC)c(OC)c2)C(C)C)cc1OC", "note": "(configuration not stated)", "growth": "110%"}
{"smiles": "CC(C)Oc1ccc(-c2nc(-c3cccc4c3CC[C@@H]4NCCO)no2)cc1C#N", "growth": "9.29% (active)"}
{"smiles": "CC(=O)Nc1ccc(NC(=O)c2cc(-c3ccc(C)cc3O)n[nH]2)cc1", "growth": "81.7%"}
{"smiles": "CC(C)c1cc(Oc2ccccc2)cc(C(C)C)c1NC(=S)NC(C)(C)C", "growth": "89.5%"}
{"smiles": "CO[C@H]1C[C@H](O[C@H]2[C@H](C)O[C@@H](O[C@@H]3/C(C)=C/C[C@@H]4C[C@@H](C[C@]5(C=C[C@H](C)[C@@H](C6CCCCC6)O5)O4)OC(=O)[C@@H]4C=C(C)[C@@H](O)[C@H]5OC/C(=C\\C=C\\[C@@H]3C)[C@]54O)C[C@@H]2OC)O[C@@H](C)[C@@H]1O", "growth": "93.1%"}
{"smiles": "CN(C)CCCN1c2ccccc2Sc2ccc(Cl)cc21", "growth": "22.7%"}
{"smiles": "COc1ccc2nc3cc(Cl)ccc3c(Nc3cc(CN4CCCC4)c(O)c(CN4CCCC4)c3)c2n1", "growth": "107%"}
{"smiles": "CC(C)CC(NCCc1ccccc1O)c1ccccn1", "note": "(configuration not stated)", "growth": "99.8%"}
{"smiles": "Cc1cc(C)c2cc(C(=O)N[C@@H](C)c3ccccc3)[nH]c2c1", "growth": "86.1%"}
{"smiles": "Cc1cc(Nc2cn3cc(-c4cnn(C(F)F)c4)ccc3n2)nc(C)n1", "growth": "94.1%"}
{"smiles": "O=C(NCCN1CCCCC1)c1cncc(-c2ccc(Cl)c(Cl)c2)c1", "growth": "95.7%"}
{"smiles": "Cc1c(-c2ccc(-c3ccccc3F)cc2)nc2ccc(F)cc2c1C(=O)O", "growth": "103%"}
{"smiles": "Cc1cccnc1Nc1cn2cc(-c3cccc(OCC(F)(F)F)n3)ccc2n1", "growth": "96.5%"}
{"smiles": "Cc1c(O)cccc1C(=O)N[C@@H](CSc1ccccc1)[C@H](O)CN1C[C@H]2CCCC[C@H]2C[C@H]1C(=O)NC(C)(C)C", "growth": "107%"}
{"smiles": "CN(C)c1cc(NC(=O)CNC(C)(C)C)c(O)c2c1C[C@H]1C[C@H]3[C@H](N(C)C)C(O)=C(C(N)=O)C(=O)[C@@]3(O)C(O)=C1C2=O", "growth": "104%"}
{"smiles": "CC(=O)Oc1ccccc1C(=O)Nc1ncc([N+](=O)[O-])s1", "growth": "97.4%"}
{"smiles": "c1ccc(Nc2cc(Nc3cc(-c4ccccc4)[nH]n3)nc3ccnn23)cc1", "growth": "67.4%"}
{"test_system": "Falciformispora senegalensis CBS197.79", "test": "growth relative to untreated control; higher = less inhibition, active = 20 or less", "settings": "100 µM", "outline": "as §1"}
{"smiles": "CCNCc1cc(Nc2ccnc3cc(Cl)ccc23)ccc1O", "growth": "16.4% (active)"}
{"smiles": "C=CC(C)(C)C1=C(O)C(=O)c2ccccc2C1=O", "growth": "101%"}
{"smiles": "CN(C)CCn1cnc2sc3c(c2c1=O)CCC(NCc1cccc(Cl)c1)C3", "note": "(configuration not stated)", "growth": "21%"}
{"smiles": "C[C@@H](O[C@H]1OCCN(Cc2n[nH]c(O)n2)[C@H]1c1ccc(F)cc1)c1cc(C(F)(F)F)cc(C(F)(F)F)c1", "growth": "103%"}
{"smiles": "CN(C)CCNC(=O)c1ccc(Nc2nccc(-c3ccc(Cl)c(Cl)c3)n2)cc1", "growth": "43.3%"}
{"smiles": "CCc1ccc2c(c1O)CCN(C)C2Cc1ccccc1Cl", "note": "(configuration not stated)", "growth": "27.8%"}
{"smiles": "Nc1nc2ccccc2n1CC(O)c1ccc(Cl)cc1Cl", "note": "(configuration not stated)", "growth": "30.8%"}
{"smiles": "CC(=O)[C@@]1(O)CC[C@H]2[C@H]3CCC4=CC(=O)CC[C@@]4(C)[C@H]3CC[C@@]21C", "growth": "106%"}
{"smiles": "O=C(c1ccc(Nc2nccc(-c3ccc(C(F)(F)F)c(Cl)c3)n2)cc1)N1CC(O)C1", "growth": "106%"}
{"smiles": "Cc1c[nH]c(-c2cccc(C(=O)NC3CCC(CCN4CCc5ccc(C#N)cc5CC4)CC3)c2)n1", "note": "(configuration not stated)", "growth": "92.9%"}
{"smiles": "C[C@H]1O[C@@H](O[C@H]2[C@@H](O)C[C@H](O[C@H]3[C@@H](O)C[C@H](O[C@H]4CC[C@@]5(C)[C@H](CC[C@@H]6[C@@H]5CC[C@]5(C)[C@@H](C7=CC(=O)OC7)CC[C@]65O)C4)O[C@@H]3C)O[C@@H]2C)C[C@H](O)[C@@H]1O", "growth": "98%"}
{"smiles": "Nc1nc(S)c2[nH]cnc2n1", "growth": "103%"}
{"smiles": "CC(C)(C)c1nn(-c2ccc(Cl)cc2)c2[nH]c(=O)c(CNCc3ccc4c(c3)OCO4)cc12", "growth": "66.3%"}
{"smiles": "NC1CCc2nc(-c3cccnc3)nc(Nc3ccc(C(F)(F)F)cc3)c2C1", "note": "(configuration not stated)", "growth": "13.8% (active)"}
{"smiles": "CCOCCCNc1nc2cc(OC)c(OC)cc2c2nc(-c3ccccc3)nn12", "growth": "89.3%"}
{"smiles": "Cc1cccnc1Nc1cn2cc(-c3ccnc(OC(C)C)n3)ccc2n1", "growth": "91%"}
{"smiles": "Clc1ccc(Nc2nc3cnc(NC4CC4)nc3n2C2CCNCC2)cc1Cl", "growth": "91.4%"}
{"smiles": "Cn1nc(-c2cccc(C#N)c2)c2cc(-c3n[nH]c(C4CCCN4)n3)ccc21", "note": "(configuration not stated)", "growth": "94.2%"}
{"smiles": "CC(=O)N1CCN(c2ccc(OC[C@H]3CO[C@](Cn4ccnc4)(c4ccc(Cl)cc4Cl)O3)cc2)CC1", "growth": "12.3% (active)"}
{"smiles": "COc1ccc(CCN(C)CCCC(C#N)(c2ccc(OC)c(OC)c2)C(C)C)cc1OC", "note": "(configuration not stated)", "growth": "98.5%"}
{"smiles": "CC(C)Oc1ccc(-c2nc(-c3cccc4c3CC[C@@H]4NCCO)no2)cc1C#N", "growth": "6.46% (active)"}
{"smiles": "CC(=O)Nc1ccc(NC(=O)c2cc(-c3ccc(C)cc3O)n[nH]2)cc1", "growth": "82.2%"}
{"smiles": "CC(C)c1cc(Oc2ccccc2)cc(C(C)C)c1NC(=S)NC(C)(C)C", "growth": "90.7%"}
{"smiles": "CO[C@H]1C[C@H](O[C@H]2[C@H](C)O[C@@H](O[C@@H]3/C(C)=C/C[C@@H]4C[C@@H](C[C@]5(C=C[C@H](C)[C@@H](C6CCCCC6)O5)O4)OC(=O)[C@@H]4C=C(C)[C@@H](O)[C@H]5OC/C(=C\\C=C\\[C@@H]3C)[C@]54O)C[C@@H]2OC)O[C@@H](C)[C@@H]1O", "growth": "88.5%"}
{"smiles": "CN(C)CCCN1c2ccccc2Sc2ccc(Cl)cc21", "growth": "7.45% (active)"}
{"smiles": "COc1ccc2nc3cc(Cl)ccc3c(Nc3cc(CN4CCCC4)c(O)c(CN4CCCC4)c3)c2n1", "growth": "15% (active)"}
{"smiles": "CC(C)CC(NCCc1ccccc1O)c1ccccn1", "note": "(configuration not stated)", "growth": "78.8%"}
{"smiles": "Cc1cc(C)c2cc(C(=O)N[C@@H](C)c3ccccc3)[nH]c2c1", "growth": "87.5%"}
{"smiles": "Cc1cc(Nc2cn3cc(-c4cnn(C(F)F)c4)ccc3n2)nc(C)n1", "growth": "83.8%"}
{"smiles": "O=C(NCCN1CCCCC1)c1cncc(-c2ccc(Cl)c(Cl)c2)c1", "growth": "30.1%"}
{"smiles": "Cc1c(-c2ccc(-c3ccccc3F)cc2)nc2ccc(F)cc2c1C(=O)O", "growth": "98.6%"}
{"smiles": "Cc1cccnc1Nc1cn2cc(-c3cccc(OCC(F)(F)F)n3)ccc2n1", "growth": "86.9%"}
{"smiles": "Cc1c(O)cccc1C(=O)N[C@@H](CSc1ccccc1)[C@H](O)CN1C[C@H]2CCCC[C@H]2C[C@H]1C(=O)NC(C)(C)C", "growth": "105%"}
{"smiles": "CN(C)c1cc(NC(=O)CNC(C)(C)C)c(O)c2c1C[C@H]1C[C@H]3[C@H](N(C)C)C(O)=C(C(N)=O)C(=O)[C@@]3(O)C(O)=C1C2=O", "growth": "107%"}
{"smiles": "CC(=O)Oc1ccccc1C(=O)Nc1ncc([N+](=O)[O-])s1", "growth": "104%"}
{"smiles": "c1ccc(Nc2cc(Nc3cc(-c4ccccc4)[nH]n3)nc3ccnn23)cc1", "growth": "59.7%"}
